The record followed here is ChEMBL document CHEMBL1961873, “Compounds: GSK PKIS; Assays: Nanosyn kinase panel” (2012).

Experiment [1] concerns the target Sphingosine kinase 1 (Homo sapiens) (UniProt Q9NYA1). The conditions noted are these: at 1 µM.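 Also: mean SPHK1 inhibition value reported from the GSK PKIS kinase panel screen.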
Experiment [2] concerns the target T1, Sphingosine kinase 2 (Homo sapiens) (UniProt Q9NRA0).
T1 sequence (whole entry): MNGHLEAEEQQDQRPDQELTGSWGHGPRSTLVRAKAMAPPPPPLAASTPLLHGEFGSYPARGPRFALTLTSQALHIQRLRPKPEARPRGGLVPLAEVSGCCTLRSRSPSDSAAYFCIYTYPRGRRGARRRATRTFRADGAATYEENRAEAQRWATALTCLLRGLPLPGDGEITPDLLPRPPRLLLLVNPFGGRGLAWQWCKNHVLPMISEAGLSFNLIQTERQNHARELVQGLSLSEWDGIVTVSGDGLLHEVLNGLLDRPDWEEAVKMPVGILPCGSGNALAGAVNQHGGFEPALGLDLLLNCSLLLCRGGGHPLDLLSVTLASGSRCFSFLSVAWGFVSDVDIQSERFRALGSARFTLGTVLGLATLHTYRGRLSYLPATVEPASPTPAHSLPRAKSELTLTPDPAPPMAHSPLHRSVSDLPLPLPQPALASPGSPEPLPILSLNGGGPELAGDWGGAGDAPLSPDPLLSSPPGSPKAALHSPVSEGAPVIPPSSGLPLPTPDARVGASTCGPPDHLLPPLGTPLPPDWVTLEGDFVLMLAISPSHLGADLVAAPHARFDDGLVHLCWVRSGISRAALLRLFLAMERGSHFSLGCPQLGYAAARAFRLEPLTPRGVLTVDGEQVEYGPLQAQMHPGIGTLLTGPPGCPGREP
The conditions noted are these: at 0.1 µM.

Experiment [3] concerns the target T1, Sphingosine kinase 2 (Homo sapiens). Particulars: at 1 µM.
In experiment [4] the target is Casein kinase II subunit alpha (Homo sapiens) (UniProt P68400). The conditions noted are these: at 0.1 µM.
For experiment [5] the target is unchanged. Particulars: at 1 µM.
For experiment [6], the target named is T2, Inhibitor of nuclear factor kappa-B kinase subunit alpha (Homo sapiens) (UniProt O15111).
T2 sequence (whole entry): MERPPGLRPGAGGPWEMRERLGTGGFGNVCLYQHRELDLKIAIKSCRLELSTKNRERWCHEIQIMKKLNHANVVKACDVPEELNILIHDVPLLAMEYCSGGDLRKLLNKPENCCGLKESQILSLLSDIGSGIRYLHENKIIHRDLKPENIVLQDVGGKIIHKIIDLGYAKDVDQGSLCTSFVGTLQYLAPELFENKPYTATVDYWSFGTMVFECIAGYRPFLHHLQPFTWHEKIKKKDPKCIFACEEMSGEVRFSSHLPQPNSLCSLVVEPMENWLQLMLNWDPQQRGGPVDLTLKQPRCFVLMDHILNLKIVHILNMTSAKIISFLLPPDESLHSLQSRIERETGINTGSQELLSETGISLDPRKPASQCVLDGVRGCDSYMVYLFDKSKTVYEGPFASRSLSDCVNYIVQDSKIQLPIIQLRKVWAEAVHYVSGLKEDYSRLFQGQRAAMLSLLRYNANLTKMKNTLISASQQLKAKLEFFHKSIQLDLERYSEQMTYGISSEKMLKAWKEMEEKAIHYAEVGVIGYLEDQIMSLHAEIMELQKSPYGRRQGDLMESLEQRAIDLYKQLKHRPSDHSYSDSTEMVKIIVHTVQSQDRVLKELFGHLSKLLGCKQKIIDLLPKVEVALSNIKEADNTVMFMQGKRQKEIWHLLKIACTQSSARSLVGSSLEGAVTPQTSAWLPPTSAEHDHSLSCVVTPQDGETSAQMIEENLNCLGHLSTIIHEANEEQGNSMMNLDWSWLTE
Particulars: at 0.1 µM.

The target of experiment [7] is T2, Inhibitor of nuclear factor kappa-B kinase subunit alpha (Homo sapiens). The conditions noted are these: at 1 µM.
For experiment [8], the target named is T3, Inhibitor of nuclear factor kappa-B kinase subunit beta (Homo sapiens) (UniProt O14920).
T3 sequence (whole entry): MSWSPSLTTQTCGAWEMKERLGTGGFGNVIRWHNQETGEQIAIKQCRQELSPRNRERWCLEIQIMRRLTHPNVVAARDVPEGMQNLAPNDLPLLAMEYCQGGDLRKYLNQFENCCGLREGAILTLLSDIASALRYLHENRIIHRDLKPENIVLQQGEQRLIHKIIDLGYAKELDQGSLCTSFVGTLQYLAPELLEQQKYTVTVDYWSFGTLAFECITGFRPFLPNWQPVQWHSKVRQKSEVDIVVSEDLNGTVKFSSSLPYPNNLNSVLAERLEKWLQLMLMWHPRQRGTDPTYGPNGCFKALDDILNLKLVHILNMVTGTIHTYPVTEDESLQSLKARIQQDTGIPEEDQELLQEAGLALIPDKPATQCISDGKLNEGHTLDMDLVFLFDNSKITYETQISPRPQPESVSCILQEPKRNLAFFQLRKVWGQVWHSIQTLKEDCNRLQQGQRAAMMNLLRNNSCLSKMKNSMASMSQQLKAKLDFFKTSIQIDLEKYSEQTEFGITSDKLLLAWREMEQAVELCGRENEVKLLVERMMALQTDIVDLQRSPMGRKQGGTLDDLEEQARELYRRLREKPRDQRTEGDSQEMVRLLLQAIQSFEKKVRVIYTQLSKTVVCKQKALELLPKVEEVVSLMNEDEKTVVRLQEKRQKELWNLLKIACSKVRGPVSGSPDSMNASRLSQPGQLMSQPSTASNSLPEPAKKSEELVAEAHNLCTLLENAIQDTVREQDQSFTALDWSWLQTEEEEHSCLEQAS
The conditions noted are these: at 0.1 µM.

The target in experiment [9] is T3, Inhibitor of nuclear factor kappa-B kinase subunit beta (Homo sapiens). The conditions noted are these: at 1 µM.
Experiment [10] deals with T4, Inhibitor of nuclear factor kappa-B kinase subunit epsilon (Homo sapiens) (UniProt Q14164).
T4 sequence (whole entry): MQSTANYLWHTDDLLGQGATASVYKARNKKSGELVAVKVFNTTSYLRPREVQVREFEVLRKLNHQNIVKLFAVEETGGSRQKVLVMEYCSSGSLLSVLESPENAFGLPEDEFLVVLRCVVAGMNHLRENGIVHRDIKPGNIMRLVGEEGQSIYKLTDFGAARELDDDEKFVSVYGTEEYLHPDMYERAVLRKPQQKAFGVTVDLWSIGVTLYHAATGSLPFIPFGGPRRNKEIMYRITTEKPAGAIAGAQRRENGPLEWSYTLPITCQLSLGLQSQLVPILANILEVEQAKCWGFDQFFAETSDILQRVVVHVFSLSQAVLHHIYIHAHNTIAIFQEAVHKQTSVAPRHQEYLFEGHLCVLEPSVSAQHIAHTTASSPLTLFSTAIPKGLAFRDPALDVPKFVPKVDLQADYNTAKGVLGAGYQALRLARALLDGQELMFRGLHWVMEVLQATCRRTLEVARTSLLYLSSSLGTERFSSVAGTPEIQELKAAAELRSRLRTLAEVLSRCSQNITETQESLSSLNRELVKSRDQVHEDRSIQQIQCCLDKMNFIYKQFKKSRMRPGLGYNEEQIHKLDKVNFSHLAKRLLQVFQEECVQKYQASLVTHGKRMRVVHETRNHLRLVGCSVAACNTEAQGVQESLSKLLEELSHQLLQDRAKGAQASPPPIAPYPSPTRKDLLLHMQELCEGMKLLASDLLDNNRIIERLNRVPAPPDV
Particulars: at 0.1 µM.

In experiment [11] the target is T4, Inhibitor of nuclear factor kappa-B kinase subunit epsilon (Homo sapiens). The conditions noted are these: at 1 µM.
Experiment [12] addresses T5, Serine/threonine-protein kinase Nek1 (Homo sapiens) (UniProt Q96PY6).
T5 sequence (whole entry): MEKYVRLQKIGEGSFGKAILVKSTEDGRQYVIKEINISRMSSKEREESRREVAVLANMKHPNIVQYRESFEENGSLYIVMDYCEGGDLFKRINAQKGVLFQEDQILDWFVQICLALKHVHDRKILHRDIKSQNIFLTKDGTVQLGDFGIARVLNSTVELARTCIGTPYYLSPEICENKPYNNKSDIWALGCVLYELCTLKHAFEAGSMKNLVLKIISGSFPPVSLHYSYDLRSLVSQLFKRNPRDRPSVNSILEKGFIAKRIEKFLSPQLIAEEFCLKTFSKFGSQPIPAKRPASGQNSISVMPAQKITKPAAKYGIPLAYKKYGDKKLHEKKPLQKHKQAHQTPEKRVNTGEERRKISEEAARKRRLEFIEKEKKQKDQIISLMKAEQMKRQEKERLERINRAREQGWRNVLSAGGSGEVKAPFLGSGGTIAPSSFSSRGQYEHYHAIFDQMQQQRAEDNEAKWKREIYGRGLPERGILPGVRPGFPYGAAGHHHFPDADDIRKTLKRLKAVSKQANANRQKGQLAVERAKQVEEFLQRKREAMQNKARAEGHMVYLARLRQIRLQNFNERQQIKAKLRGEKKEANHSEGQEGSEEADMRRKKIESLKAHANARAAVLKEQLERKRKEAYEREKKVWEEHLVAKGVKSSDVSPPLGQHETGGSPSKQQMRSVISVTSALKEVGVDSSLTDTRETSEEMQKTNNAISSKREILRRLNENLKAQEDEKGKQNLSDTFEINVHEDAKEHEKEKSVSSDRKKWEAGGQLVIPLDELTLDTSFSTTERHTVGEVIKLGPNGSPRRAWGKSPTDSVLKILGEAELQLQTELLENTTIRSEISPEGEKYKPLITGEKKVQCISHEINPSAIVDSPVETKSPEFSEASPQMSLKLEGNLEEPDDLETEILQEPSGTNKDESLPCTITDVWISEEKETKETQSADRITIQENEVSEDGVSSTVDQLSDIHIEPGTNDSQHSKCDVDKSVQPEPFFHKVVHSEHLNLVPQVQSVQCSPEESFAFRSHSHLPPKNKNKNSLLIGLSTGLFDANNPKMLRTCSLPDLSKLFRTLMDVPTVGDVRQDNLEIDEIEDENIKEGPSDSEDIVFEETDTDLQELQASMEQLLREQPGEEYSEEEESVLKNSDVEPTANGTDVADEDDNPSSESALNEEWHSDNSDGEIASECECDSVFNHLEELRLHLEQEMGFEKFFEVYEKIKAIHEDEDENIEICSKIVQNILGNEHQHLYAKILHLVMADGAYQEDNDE
The conditions noted are these: at 0.1 µM.

Experiment [13] concerns the target T5, Serine/threonine-protein kinase Nek1 (Homo sapiens). The conditions noted are these: at 1 µM.
Experiment [14] has as its target T6, Serine/threonine-protein kinase Nek2 (Homo sapiens) (UniProt P51955).
T6 sequence (whole entry): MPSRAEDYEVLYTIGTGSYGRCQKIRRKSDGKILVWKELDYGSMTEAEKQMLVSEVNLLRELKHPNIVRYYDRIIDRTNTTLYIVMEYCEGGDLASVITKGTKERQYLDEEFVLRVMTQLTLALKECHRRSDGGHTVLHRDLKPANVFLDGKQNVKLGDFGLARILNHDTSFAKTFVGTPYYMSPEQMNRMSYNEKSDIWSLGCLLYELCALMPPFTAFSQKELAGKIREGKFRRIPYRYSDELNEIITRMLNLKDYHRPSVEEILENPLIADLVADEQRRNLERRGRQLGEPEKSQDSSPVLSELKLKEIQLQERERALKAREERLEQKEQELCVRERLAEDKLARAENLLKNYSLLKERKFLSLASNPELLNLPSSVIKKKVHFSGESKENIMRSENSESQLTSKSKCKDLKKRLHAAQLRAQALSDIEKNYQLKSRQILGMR
Particulars: at 0.1 µM.

Experiment [15] addresses T6, Serine/threonine-protein kinase Nek2 (Homo sapiens). The conditions noted are these: at 1 µM.
Experiment [16] has as its target Serine/threonine-protein kinase Nek6 (Homo sapiens) (UniProt Q9HC98). Particulars: at 0.1 µM.
The target is the same in experiment [17]. The conditions noted are these: at 1 µM.
The target of experiment [18] is Serine/threonine-protein kinase Nek7 (Homo sapiens) (UniProt Q8TDX7). Particulars: at 0.1 µM.
Experiment [19] has the same target. The conditions noted are these: at 1 µM.
For experiment [20], the target named is T7, Serine/threonine-protein kinase Nek9 (Homo sapiens) (UniProt Q8TD19).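 Also: reported value is the mean percent inhibition of NEK9.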
T7 sequence (whole entry): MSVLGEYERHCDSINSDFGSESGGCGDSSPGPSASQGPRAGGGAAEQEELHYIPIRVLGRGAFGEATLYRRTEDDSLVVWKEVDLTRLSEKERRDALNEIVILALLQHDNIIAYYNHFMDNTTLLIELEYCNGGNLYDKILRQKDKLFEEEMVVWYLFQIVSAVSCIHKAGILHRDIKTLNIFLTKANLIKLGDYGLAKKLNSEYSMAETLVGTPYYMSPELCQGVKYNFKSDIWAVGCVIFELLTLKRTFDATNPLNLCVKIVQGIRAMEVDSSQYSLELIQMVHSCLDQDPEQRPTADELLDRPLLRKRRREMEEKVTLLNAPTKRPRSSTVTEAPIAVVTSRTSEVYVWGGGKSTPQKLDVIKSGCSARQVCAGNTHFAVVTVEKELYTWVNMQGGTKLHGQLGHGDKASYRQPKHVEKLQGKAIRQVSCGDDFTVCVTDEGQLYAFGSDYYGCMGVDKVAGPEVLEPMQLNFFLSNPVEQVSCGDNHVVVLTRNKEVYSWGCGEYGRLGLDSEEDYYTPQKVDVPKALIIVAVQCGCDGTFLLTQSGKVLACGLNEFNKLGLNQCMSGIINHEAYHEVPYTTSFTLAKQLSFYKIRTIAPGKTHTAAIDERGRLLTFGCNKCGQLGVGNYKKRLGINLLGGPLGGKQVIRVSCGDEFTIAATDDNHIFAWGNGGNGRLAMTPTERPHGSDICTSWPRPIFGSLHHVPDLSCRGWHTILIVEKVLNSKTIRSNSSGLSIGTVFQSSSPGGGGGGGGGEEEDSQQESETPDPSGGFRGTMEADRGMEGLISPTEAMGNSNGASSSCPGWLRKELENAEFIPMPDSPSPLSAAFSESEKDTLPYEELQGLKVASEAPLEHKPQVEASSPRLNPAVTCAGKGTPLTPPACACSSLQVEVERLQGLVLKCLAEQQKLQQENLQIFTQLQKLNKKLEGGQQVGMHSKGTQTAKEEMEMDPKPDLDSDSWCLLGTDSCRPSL
The conditions noted are these: at 0.1 µM.

SMILES strings stand for the structures.

For orientation: inhibition means the change of the read-out against control, counted positive when it falls.

Sequence of Serine/threonine-protein kinase Nek6 (Homo sapiens) (Q9HC98 whole entry): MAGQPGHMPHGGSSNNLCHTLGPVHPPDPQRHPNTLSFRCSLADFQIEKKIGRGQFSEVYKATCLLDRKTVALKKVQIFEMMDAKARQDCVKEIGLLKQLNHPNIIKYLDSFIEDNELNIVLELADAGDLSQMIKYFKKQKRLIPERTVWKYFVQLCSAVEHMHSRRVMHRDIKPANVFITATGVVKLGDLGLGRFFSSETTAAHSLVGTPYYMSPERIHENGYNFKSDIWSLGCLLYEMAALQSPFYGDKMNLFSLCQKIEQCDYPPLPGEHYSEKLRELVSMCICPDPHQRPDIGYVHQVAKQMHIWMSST
Sequence of Casein kinase II subunit alpha (Homo sapiens) (P68400 whole entry, looked up): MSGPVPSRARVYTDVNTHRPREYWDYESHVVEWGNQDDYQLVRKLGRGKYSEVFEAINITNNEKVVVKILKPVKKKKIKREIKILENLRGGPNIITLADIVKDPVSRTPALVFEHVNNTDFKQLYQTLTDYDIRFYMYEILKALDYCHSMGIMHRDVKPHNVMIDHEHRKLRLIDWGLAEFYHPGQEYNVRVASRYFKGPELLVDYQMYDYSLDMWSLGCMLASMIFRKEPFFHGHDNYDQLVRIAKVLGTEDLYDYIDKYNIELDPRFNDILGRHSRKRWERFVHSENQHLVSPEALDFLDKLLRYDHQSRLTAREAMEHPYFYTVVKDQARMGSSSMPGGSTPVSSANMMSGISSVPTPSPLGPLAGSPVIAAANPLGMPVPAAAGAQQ
Sequence of Serine/threonine-protein kinase Nek7 (Homo sapiens) (Q8TDX7 whole entry, looked up): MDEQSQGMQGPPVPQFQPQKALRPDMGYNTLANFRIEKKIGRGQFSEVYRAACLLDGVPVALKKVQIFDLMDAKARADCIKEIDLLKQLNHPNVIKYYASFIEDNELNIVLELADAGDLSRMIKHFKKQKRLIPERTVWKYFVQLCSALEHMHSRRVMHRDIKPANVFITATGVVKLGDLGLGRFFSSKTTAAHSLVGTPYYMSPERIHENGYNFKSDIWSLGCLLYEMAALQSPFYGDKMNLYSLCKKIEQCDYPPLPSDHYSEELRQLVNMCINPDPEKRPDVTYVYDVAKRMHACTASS
Sequence of Sphingosine kinase 1 (Homo sapiens) (Q9NYA1 whole entry): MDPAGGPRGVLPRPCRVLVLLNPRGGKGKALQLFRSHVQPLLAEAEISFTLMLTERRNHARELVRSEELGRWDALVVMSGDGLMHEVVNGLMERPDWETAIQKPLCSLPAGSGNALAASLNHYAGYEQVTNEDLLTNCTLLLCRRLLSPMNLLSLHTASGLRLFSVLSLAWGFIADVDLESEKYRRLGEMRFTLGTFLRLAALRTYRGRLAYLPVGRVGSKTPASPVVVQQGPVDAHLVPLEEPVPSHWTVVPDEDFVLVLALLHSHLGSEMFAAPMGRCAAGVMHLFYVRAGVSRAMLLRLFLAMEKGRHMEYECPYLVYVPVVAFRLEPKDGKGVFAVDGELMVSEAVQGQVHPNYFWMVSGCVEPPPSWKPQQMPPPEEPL

With `O=C(Nc1n[nH]c2cc(-c3cc(F)ccc3F)ccc12)C1CC1`, the inhibition in [1] is -2.44%; in experiment [2], 2.23%; in [3], 0.13%; in experiment [4], 2.27%; in experiment [5], 2.39%; in [6] it was 8.06%. The inhibition amounted to 7.87% in experiment [7]; 4.95% in [8]; 5.11% in [9]; 4.29% in [10]; 6.78% in experiment [11]; 1.23% in experiment [12]. The inhibition is 0.65% in experiment [13]; 3.53% in experiment [14]; 2.03% in experiment [15]; 1.92% in experiment [16]; -0.92% in [17]; 6.28% in experiment [18]. Moreover, the inhibition in experiment [19] came to 3.5%; in [20] it was 11.6%.
